HT1080 IDH1KD tx = toxicity to HT-1080 IDH1 knockdown cells (counter line) | HT-1080 IDH1 knockdown viability, ATP luminescence, 48 h | Potency, µM (top dose mostly 46.1 µM), most hits filed as cytotoxic | 2% of 360,000 active | AID 686971
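After a 2 h attachment period, IDH1KD HT-1080 cells took pin-transferred compound for 48 h at 37 °C; ATP-based luminescence after 10 min room-temperature reagent incubation reported viability.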
SW480 rereplic = induces DNA re-replication in SW480 colon adenocarcinoma cells. Potency, µM (highest dose often 46.1 µM), usual class: activators. 1.8% of 340,000 active. SW480 DNA re-replication, Hoechst DNA content imaging, 48 h; also: nearly all actives have a fitted effect of over 55% in size
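Readout is total intensity of Hoechst-stained nuclei, excited at 405 nm and collected at 500-530 nm. Compound treatment lasted 48 hr at 37 C in 5% CO2 before staining.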
MCF10A rerep = DNA re-replication induction in MCF 10a cells | MCF 10A DNA re-replication, Hoechst nuclear intensity, 48 h | Potency, µM (titrated, usually from 46.1 µM), actives largely listed as activators | 2.9% of 350,000 active | AID 624296; also: nearly all actives have a fitted effect of over 50% in size
KB-V1 MDR tox = kills drug-selected multidrug resistant KB-V1 cells | KB-V1 MDR cells viability, CellTiter-Glo, 72 h | Potency, µM (top dose mostly 46.1 µM), most hits filed as cytotoxic | 3.4% of 400,000 active | AID 1347076; also: nearly all actives have a fitted effect of over 60% in size
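Luminescent ATP read-out (CellTiter-Glo, 10 min) measures survival of drug-selected KB-V1 MDR cells after 72 h, 37 degrees C compound exposure. Medium: phenol-red-free DMEM, 10% FBS. Values from fitted concentration-response curves.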
HT1080-NT tox = kills 2HG-producing HT-1080-NT fibrosarcoma cells; HT-1080-NT fibrosarcoma viability, CellTiter-Glo ATP luminescence, 48 h; AID 686970; 1.6% of 360,000 active; Potency, µM (top dose mostly 46.1 µM), actives largely listed as cytotoxic;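 also: NT is the 2HG producing partner of a matched IDH1 knockdown line; nearly all actives have a fitted effect of over 55% in size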
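Compounds were tested in concentration-response format on HT-1080-NT cells for 48 hours at 37 degrees C. Cell viability came from CellTiter-Glo luminescence; curves were classified by r2, response magnitude and activity.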
KB-3-1 tox = KB-3-1 parental cell cytotoxicity. KB-3-1 viability, CellTiter-Glo ATP luminescence, 72 h. Potency, µM (titrated, usually from 46.1 µM), hits mostly cytotoxic. 1.4% of 400,000 active. AID 1347075; also: nearly all actives have a fitted effect of over 60% in size
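Luminescent ATP read-out (CellTiter-Glo) measures survival of drug-naive KB-3-1 cells after 72 h compound exposure at 37 °C. Titration series was screened from lowest to highest concentration, with DMSO vehicle plates as background controls.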
A number is an active result; - = inactive; ? = inconclusive; . = no result given; ! = not active in a repeat; [ ] = dose if it differs, or a comment. Sampled rows, rich in hits. Any-hit rate of the full collection: about 8%. Calls follow the shape of the dose curve; as a rule, active = well fitted curve in the direction sought with a large enough effect; inconclusive = small, poorly fitted or top-dose-only effect, or another doubt; inactive = no such curve, though single readings can be large; an effect the other way counts as inactive or inconclusive.

SMILES	HT1080 IDH1KD tx	SW480 rereplic	MCF10A rerep	KB-V1 MDR tox	HT1080-NT tox	KB-3-1 tox
CC(Sc1nnnn1C)C(=O)NC1CCCc2ccccc21 (centres undefined)	-	-	-	-	-	-
COc1ccccc1NC(=O)N(Cc1ccc2c(c1)OCO2)Cc1nc2ccccc2c(=O)[nH]1	-	-[9.22 µM]	-	-	-	-
CC(=Nc1ccccc1)C1=C(O)C(Cc2ccccc2)NC1=O (centres undefined)	?	0.164µM	?	-	0.581µM	0.0065µM
Cc1ccc(C(=O)N/C(=C/c2ccc(-c3ccc([N+](=O)[O-])cc3)o2)C(=O)NCCCN(C)C)cc1	?	23.1µM	?	-	23.1µM	-
CCOc1ccc(CCNC(=O)Cn2c(-c3cccs3)cc3cc(F)ccc32)cc1OCC	.	.	.	?	.	6.5µM
CCOc1ccc(C(=O)NC(=S)Nc2cccc(NC(=O)c3ccco3)c2)cc1[N+](=O)[O-]	-	-	?	?	-	18.4µM
COc1cc(OC)nc(Nc2nc(C(C)N)cs2)n1 (centres undefined)	-	.	.	-	-	-
Cc1cccc(OCC(=O)N/N=C/c2ccc3c(c2)OCO3)c1	-	-	-	-	-	-
COc1cccc(N(Cc2nnc3n2CCCCC3)C(=O)Nc2cccc(Cl)c2)c1	.	.	.	-	.	-
Cc1ccc(CC(=O)Nc2ccccc2-c2ccccc2)cc1C	-	-	9.2µM	21µM	-	-
CC(C)(CNC(=O)c1ccc([N+](=O)[O-])c(Cl)c1)CNC(=O)c1ccc([N+](=O)[O-])c(Cl)c1	?	?	?	?	20.6µM	?
Cc1ccc(Cn2ccsc2=NC(=O)COC(=O)c2ccc(NC(=O)CC#N)cc2)cc1	-	-	-	-	-	?
COc1ccc(/C=N/Nc2nc(N3CCCCC3)nc(N3CCCCC3)n2)cc1[N+](=O)[O-]	-	-	?	-	-	-
COc1cc(C2c3cc4c(cc3C(OC3OC5COC(c6cccs6)OC5C(O)C3O)C3COC(=O)C23)OCO4)cc(OC)c1O (centres undefined)	?	?	?	-	?	4.1µM
O=C(Nc1cc(Cl)cc(Cl)c1)N1CCCN(Cc2ccccc2)CC1	?	-[9.22 µM]	-	?	21µM	-
Cc1ccc(N2C(=O)C3C4C=CC(CNC(=S)Nc5ccc(F)cc5)(O4)C3C2=O)cc1 (centres undefined)	-	?	?	-	-	-
Cc1cc(C)c2nc(N(CCCN(C)C)C(=O)C3=COCCO3)sc2c1	-	?	-	-	-	-
COc1cccc(/C=C2/CCC(CN(C)C)C2=O)c1 (centres undefined)	?	5.8µM	2.31µM	?	?	?
O=S1(=O)C=C(SCc2ccc(F)cc2)Nc2ccccc21	-	-	-	-	-	-
O=c1c2ccccc2nc(/C=C/c2cccc(Br)c2)n1CCCO	?	?	?	-	?	-
CCOc1ccc2c(c1)C(C)=CC(C)(C)N2C(=O)Nc1ccccc1F	-	-	?	-	-	-
Cc1ccc(C(=O)NCCSCc2ccccc2)cc1[N+](=O)[O-]	-	-	?	20.6µM	-	-
COc1cc(/C=N/Nc2nc(Nc3ccccc3)nc(-n3nc(C)cc3C)n2)cc(OC)c1OC	15µM	?	15µM	7.3µM	?	?
O=C(NCc1ccc(F)cc1)C(=O)Nc1nc(C23CC4CC(CC(C4)C2)C3)cs1	?	?	18.4µM	9.2µM	?	?
O=C(NCCSCc1ccccc1)c1ccccc1	-	-	-	-	-	-
COc1cccc(/C=N/NC(=O)CNC(=O)c2cccnc2)c1O	12µM	?	?	-	?	-
CCN(CC)c1ccc(/C=C(\C#N)c2ccccn2)cc1	?	15µM	23µM	?	?	?
Cc1ccccc1Cn1ccc(NC(=O)c2cc3nc(-c4ccco4)cc(C(F)(F)F)n3n2)n1	-	?	8.2µM	-	-	-
CCOC(=O)C1=C(O)/C(=C/c2ccc(-c3ccccc3C(=O)O)o2)SC1=Nc1ccc(OC)cc1	-	-	-	-	-	-
CCCCNC(=O)C[C@@H]1C[C@@]2(C(=O)OCC)CCCC=C2N(CCc2ccc(OC)c(OC)c2)C1=O	-	.	.	?	-	-

Bioassay records (PubChem)
